Tb PFK block – T. brucei PFK enzyme inhibition; AID 485367; Potency, µM (top dose mostly 57.5 µM), inactives show at the highest dose activity, negative = inhibition, actives largely listed as inhibitors; 330,000 compounds, 0.17% hits; T. brucei PFK, ADP-Glo luminescence;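 further: 0% = uninhibited 1x PFK enzyme wells and -100% = no-enzyme wells; nearly all actives have a fitted effect of over 60% in size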
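PFK 1.25 nM, F6P 0.5 mM, ATP 0.1 mM, 0.1 M TEA pH 8.0, 5 mM MgCl2, 0.01% Tween20, 0.1% BSA; 45 min RT. ADP-Glo readout. qHTS titration up to 57 uM; curves fitted, compounds curve-classed.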
PGK inhibitor – T. brucei PGK inhibition | 380,000 compounds, 0.043% hits | PGK/GAPDH coupled, Kinase-Glo luminescence, 60 min | P07378 | Potency, µM (doses to about 57.5 µM), for the others: top-dose activity change, negative = inhibition, actives largely listed as inhibitors | AID 602233; further: on the % scale 0 is the no-effect control and ±100 the full control effect; nearly all actives have a fitted effect of over 60% in size
Target sequence (P07378 whole entry, looked up): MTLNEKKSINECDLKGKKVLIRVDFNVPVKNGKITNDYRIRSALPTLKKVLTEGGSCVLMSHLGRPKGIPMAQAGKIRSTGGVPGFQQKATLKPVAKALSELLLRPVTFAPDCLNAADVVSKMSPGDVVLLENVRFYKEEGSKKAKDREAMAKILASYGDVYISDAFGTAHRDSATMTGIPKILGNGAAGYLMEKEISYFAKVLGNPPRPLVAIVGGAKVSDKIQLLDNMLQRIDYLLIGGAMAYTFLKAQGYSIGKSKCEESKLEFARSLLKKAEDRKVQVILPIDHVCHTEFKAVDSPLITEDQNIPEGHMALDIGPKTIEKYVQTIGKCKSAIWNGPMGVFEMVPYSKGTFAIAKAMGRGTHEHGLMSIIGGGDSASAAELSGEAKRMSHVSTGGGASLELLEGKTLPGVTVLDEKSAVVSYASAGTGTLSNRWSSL
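Luminescent ATP detection (Kinase-Glo Plus) follows a 60-minute room-temperature incubation, with wells lacking PGK as controls. Buffer: 100 mM TEA (pH 7.6), 5 mM MgCl2, 0.01% Tween-20. Coupling enzyme GAPDH (100 nM final) supplies unstable 1,3-BPG in-well.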
GLP1R inv ag – inverse agonists of human GLP-1 receptor; Potency, µM (doses to about 38.3 µM), for inactives: at the top dose activity change, negative = inhibition, usual class: inhibitors; AID 624417; 410,000 compounds, 1.6% hits; HEK293 GLP-1R CRE-luciferase, luminescence, 24 h; GLP-1R form is constitutively active; further: on the % scale 0 is the no-effect control and ±100 the full control effect; nearly all actives have a fitted effect of over 55% in size
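Inverse agonists were sought by their lowering of basal cAMP reporter luciferase output in HEK293 cells stably carrying constitutively active human GLP-1R, after 24 h compound treatment.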
GLP-1R agonist – agonists of human GLP-1 receptor | P43220 | HEK293 GLP-1R CRE-luciferase, luminescence, 4-6 h; cells express a hypersensitive GLP-1R form | Potency, µM (series often up to 45.6 µM), inactives show top-dose activation, hits mostly activators | 380,000 compounds, 0.007% hits; further: % of control where 0% means no effect
HEK293 tox – cytotoxicity counter-screen for GLP-1 receptor inverse agonists; 410,000 compounds, 0.13% hits; HEK293 cAMP-luciferase reporter cells, luminescence, 24 h; AID 624418; Potency, µM (top dose mostly 38.3 µM), for inactives: at the highest dose activity change, negative = inhibition, usual class: inhibitors;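 further: loss of luciferase light is scored as toxicity; on the % scale 0 is the no-effect control and ±100 the full control effect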
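Cells in DMEM/10% Nu serum/1% pen-strep, 1536-well format. Pre-incubated 12 h, dosed with 23 nL compound, incubated a further 24 h. Luciferase detection, 12 min at room temp, luminescence.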
Pin1 inh – inhibitors of human Pin1; Q13526; Pin1 FP peptide displacement, HiFluor488, 10 min; Potency, µM (top dose mostly 115 µM), for the others: at the highest dose activity, negative = inhibition, usual class: inhibitors; 390,000 compounds, 0.009% hits; active means well fitted inhibition curve with a large enough effect in the polarisation, with a control signal flat, not every such curve was filed as active; inconclusive means small, poorly fitted or top-dose-only effect, or effect the other way, or a change in a side signal; inactive means no such curve, though single readings can be large or run the other way; the % refers to the polarisation; further: on the % scale 0 is the no-effect control and ±100 the full control effect
Target sequence (Q13526 whole entry, looked up): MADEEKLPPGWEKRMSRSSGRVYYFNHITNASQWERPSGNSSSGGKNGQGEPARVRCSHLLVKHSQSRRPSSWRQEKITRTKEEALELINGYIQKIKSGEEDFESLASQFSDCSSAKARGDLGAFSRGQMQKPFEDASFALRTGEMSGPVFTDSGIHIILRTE
Starred values were filed as active, the others as inactive; i = inactive; ? = inconclusive; / = no result shown. This is a sample that favours compounds with a hit; in the whole collection about 1.8% have one here. Unless noted, the call rests on the fitted dose curve; in most records, active means well fitted curve in the direction sought with a large enough effect; inconclusive means small, poorly fitted or top-dose-only effect, or another doubt; inactive means no such curve, though single readings can be large; an effect the other way counts as inactive or inconclusive. Potency means the concentration at half of the fitted maximal effect.

SMILES	Tb PFK block	PGK inhibitor	GLP1R inv ag	GLP-1R agonist	HEK293 tox	Pin1 inh
COC(=O)C1(C(=O)OC)C[C@H](/C=C/c2ccccc2)N(Cc2ccccc2OC)[C@@H]1c1ccc(F)cc1	/	/	-5%	/	0%	/
O=C(c1noc2c1CCCC2)N1CCc2c([nH]c3ccccc23)C1c1ccccn1 (stereo not given)	5%	1%	-19%	11%	3%	4%
COc1ccc(NC(=O)/C=C\C(=O)N(c2ccc(C(C)C)cc2)C(C(=O)NCc2ccco2)c2ccc(C)cc2)cc1 (stereo not given)	/	7%	10µM*	/	-19%	2%
Cc1ccc(CNc2ncnc3ccc(-c4ccc5c(c4)OCO5)cc23)s1	/	/	/	/	/	11%
Cc1ccc(S(=O)(=O)C(CNC(=O)Cc2ccc(Cl)cc2)c2cccs2)cc1 (stereo not given)	/	9%	?	/	16%	1%
COc1cc(CN(C(=O)COc2ccc(Cl)c(C)c2)c2ccccn2)cc(OC)c1OC	/	6%	?	/	-12%	1%
CC12CCC(C(=O)N3CCc4ccccc43)(CC1=O)C2(C)C (stereo not given)	-6%	8%	13µM*	0%	-3%	0%
COc1cccc2cc(-c3nc(Nc4cccc(C)c4C)sc3C)c(=O)oc12	/	-3%	10µM*	/	1%	16%
CCOC(=O)C1=C(CNCc2ccc(Cl)cc2)NC(=O)NC1c1ccccc1 (stereo not given)	/	6%	?	0%	1%	?
C=C(C)CNC(=S)N1CCN(C(c2ccccc2)c2ccccc2)CC1	-2%	0%	?	10%	3%	5%
CCOC(=O)C1=C(C)N(CC)C(=S)NC1c1ccc(Cl)cc1 (stereo not given)	-3%	6%	10µM*	2%	?	5%
CCOc1ccc(/C=C/c2nc(C#N)c(N3CCC(C)CC3)o2)cc1	/	i	-26%	/	-23%	1%
COc1ccc(CNC(=O)COC(=O)c2c(-c3c(F)cccc3Cl)noc2C)cc1OC	-2%	-8%	0%	1%	-2%	14%
O=C(COc1ccccc1)NC1CCCCCCC1	-5%	8%	11µM*	5%	0%	-3%
O=C(CSc1ccccc1)N(c1ccc(Br)cc1)c1nccs1	1%	-9%	11µM*	13%	-1%	3%
Cc1cc(Nc2cccc(Cl)c2)nc2ccc(NC(=O)Cc3cccc(C(F)(F)F)c3)cc12	/	-6%	4µM*	-10%	?	9%
CCOC(=O)Cc1csc(NC(=O)CSc2nnnn2-c2ccc(C)cc2C)n1	-6%	i	6.3µM*	-2%	-19%	-2%
COc1ccc(-c2nc3ccccc3n2Cc2ccccc2)cc1COc1ccc(NC(C)=O)cc1	/	/	/	/	/	14%
CC(C(=O)O)c1ccc(N2Cc3ccccc3C2=O)cc1 (stereo not given)	3%	-15%	6.3µM*	-11%	2%	-9%
C=C(C)COc1ccc(-c2nc(N)ncc2-c2ccc(OC)cc2)c(O)c1	14%	/	/	/	/	/
C[C@@H]1CCCCO[C@@H](CN(C)Cc2ccc(Cl)c(Cl)c2)[C@@H](C)CN([C@H](C)CO)C(=O)c2cc(NC(=O)CCC(F)(F)F)ccc2O1	/	4%	2.8µM*	1%	-22%	/
O=C(NNc1ccccc1)/C(=C\c1cccnc1)NC(=O)c1ccccc1	-3%	-3%	3.5µM*	8%	0%	0%
CN1CCN(c2ccc(-c3cccc(NC(=O)COc4ccc(Cl)cc4)c3)nn2)CC1	-25%	-1%	?	-16%	?	-1%
O=C(O)C1Nc2c(O)cc(Cl)c([N+](=O)[O-])c2C2C=CCC12 (stereo not given)	?	4.5µM*	11%	-7%	-33%	/
Cc1ccccc1NS(=O)(=O)c1ccc2[nH]c3c(c2c1)CCCCC3	/	-2%	10µM*	0%	-12%	4%
SMILES	Tb PFK block	PGK inhibitor	GLP1R inv ag	GLP-1R agonist	HEK293 tox	Pin1 inh
CCOc1ccc2ccccc2c1C(=O)N1CCN(c2ccccc2)CC1	-5%	3%	7.9µM*	7%	?	4%
Cc1ccc(SCCNC(=S)Nc2ccccc2)cc1	/	-3%	?	-3%	?	2%
COc1ccc(/C=C/C(=O)N(CC(C)C)CC(C)C)cc1Br	1%	-5%	11µM*	16%	-2%	5%
C=CCn1c(Sc2ncc([N+](=O)[O-])s2)n[nH]c1=O	-14%	-6%	?	-8%	8.9µM*	-15%
Cc1ccc([C@H]2C(C(=O)O)=CC[C@@H](c3ccc(C(C)C)cc3)N2S(=O)(=O)c2ccc(C)cc2)cc1	8%	-6%	?	-5%	-10%	/
COc1ccc(CNCC(O)COc2ccc3[nH]c(=O)ccc3c2)cc1OC (stereo not given)	/	/	/	-5%	/	/
Cc1cc(Sc2nnc(/N=C/N(C)C)s2)c2ccccc2n1	3%	-3%	3.2µM*	-5%	-7%	7%
Clc1ccc(-n2nnnc2Sc2ncnc3sccc23)cc1	/	i	7.9µM*	-49%	?	-2%
CC1CCc2c(sc(NC(=O)c3cccs3)c2C(=O)O)C1 (stereo not given)	?	-7%	-30%	0%	-17%	1%
COc1cccc(C2c3c(ncn(-c4ccncc4)c3=N)Oc3ccc4ccccc4c32)c1 (stereo not given)	/	/	/	/	/	8%
C=C(C)COc1ccc(-c2[nH]ncc2-c2ccc(OC)cc2)c(O)c1	2%	i	11µM*	1%	-15%	-7%
Cc1cc(C)c(N=C2SCC(=O)N2Cc2ccco2)c(C)c1	1%	-21%	?	9%	6%	-4%
Cc1cccc(N2CCN(S(=O)(=O)c3cc(-c4cc(C)no4)ccc3C)CC2C)c1 (stereo not given)	-1%	-2%	4µM*	-3%	-12%	7%
CN1c2ccccc2C(O)=C(C(=S)Nc2ccc(F)c(Cl)c2)S1(=O)=O	0%	i	10µM*	-26%	11%	-5%
CCOC(=O)c1c(-c2ccc(-c3ccccc3)cc2)csc1NC(=O)CNCCN(C)C	16%	-1%	10µM*	0%	-6%	37%
NC(=O)NC1CCCc2c1[nH]c1ccc(Cl)cc21 (stereo not given)	-16%	0%	?	-3%	14%	3%
O=S(=O)(NC1CCC(CNS(=O)(=O)c2c(F)cccc2F)CC1)c1ccc2c(c1)OCCO2 (stereo not given)	-4%	/	/	/	/	/
O=C(CNc1cccc(S(=O)(=O)N2CCCC2)c1)Nc1cccc(C(F)(F)F)c1	1%	13%	?	0%	-30%	-1%
COc1ccc(-c2nc(-c3ccccn3)no2)cc1	?	16µM*	?	-8%	0%	-1%
CCc1ccc(CNC(=O)c2cc3c(=O)n(Cc4cccs4)ccc3nc2C)cc1	/	i	?	/	-12%	13%

Screening data as filed in PubChem.
